# Results published in publication PMC5540273 (PLoS ONE, 2017).
# What was measured:
# Conditions in all cases: concentration: 1 μM, replicates: in singlicate; n = 1
# ANKK1 = test system: ANKK1
# ARK5 = test system: T1, ARK5
# T1 construct: gene NUAK1
# ASK1 = test system: T2, ASK1
# T2 construct: gene MAP3K5
# ASK2 = test system: T3, ASK2
# T3 construct: gene MAP3K6
# AURKA = test system: AURKA
# AURKB = test system: AURKB
# AURKC = test system: AURKC
# AXL = test system: AXL
# BIKE = test system: T4, BIKE
# T4 construct: gene BMP2K
# BLK = test system: BLK
# BMPR1A = test system: BMPR1A
# BMPR1B = test system: BMPR1B
# BMPR2 = test system: BMPR2
# BMX = test system: BMX
# BRAF = test system: BRAF
# BRK = test system: T5, BRK
# T5 construct: gene PTK6
# BRSK1 = test system: BRSK1
# BRSK2 = test system: BRSK2
# BTK = test system: BTK
# BUB1 = test system: BUB1
# 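Further: KINOMEscan kinase panel screen.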
Compound,%Inh (ANKK1),%Inh (ARK5),%Inh (ASK1),%Inh (ASK2),%Inh (AURKA),%Inh (AURKB),%Inh (AURKC),%Inh (AXL),%Inh (BIKE),%Inh (BLK),%Inh (BMPR1A),%Inh (BMPR1B),%Inh (BMPR2),%Inh (BMX),%Inh (BRAF),%Inh (BRK),%Inh (BRSK1),%Inh (BRSK2),%Inh (BTK),%Inh (BUB1)
CCCc1ccc(S(=O)(=O)NC2CCN(c3ccnc(Nc4ccc(F)cc4)n3)C2)cc1 (stereo not shown) [GSK1379715],0%,0%,2%,0%,0%,29%,5%,12%,0%,0%,0%,0%,0%,2%,0%,0%,0%,0%,0%,29%
COc1cccc(-c2cc(-c3c[nH]nc3-c3ccccn3)ccn2)c1 [GW680338],13%,0%,0%,27%,0%,0%,89%,7%,54%,8%,0%,0%,10%,12%,12%,4%,3%,0%,0%,27%
CN1C(=O)C(Nc2ccc(Cl)c(C(=O)O)c2)=C(c2ccc(Cl)cc2)C1=O [SB-404290],0%,0%,0%,33%,19%,31%,5%,10%,0%,0%,4%,0%,25%,0%,0%,0%,0%,0%,0%,0%
Cc1cc(NCC(c2ccccc2)c2ccccc2)nc(NCc2ccc(C(F)(F)F)cc2)n1 [GW497681],9%,13%,0%,0%,7%,15%,8%,0%,0%,25%,0%,0%,14%,18%,0%,2%,0%,0%,0%,35%
Cc1cccc(-c2cc(Nc3ccncc3)c3ccccc3n2)n1 [GSK223675],6%,8%,11%,9%,9%,0%,1%,0%,9%,11%,0%,0%,0%,1%,0%,0%,0%,0%,0%,0%
